From PubChem BioAssay come the findings set out here.

What is called inhibition is the change of the read-out against control, counted positive when it falls.

A number with no mark means an inactive call. For some of these results: Measured potencies and affinities stand elsewhere. Active and inactive are the calls of the source. Unless noted, how the calls were made is not given here.

Assay [1] is described as follows: antimalarial activity against Dd2 strain (AID 2302;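 active means growth inhibition above 50% at the single 2 µM test dose, taken to imply half-maximal potency below 2 µM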;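 further: 0% = DMSO untreated growth and 100% = chloroquine plus artemisinin killed control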). Particulars: P. falciparum Dd2 in RBCs, LDH growth readout, 72 h; at 2 µM; stronger effect = higher value.
Assay [2] in a line: human hepatoma cell viability loss – ATP luminescence, cytotoxicity control for P. falciparum antimalarial project, primary screen (AID 2303;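 active means inhibition above 50%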;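 further: 0% = DMSO wells and 100% = digitonin-killed cells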). Particulars: HepG2 viability, 24-48 h, at 10 µM, stronger effect = higher value.
The target in assay [3] is L-lactate dehydrogenase (Plasmodium falciparum (isolate CDC / Honduras)) (UniProt Q27743). Kind of assay: PfLDH activity inhibition – cell lysate, 3D7 strain, counter-screen for P. falciparum growth inhibition project (AID 2304).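 Further: 0% = vehicle and 100% = reference inhibitor.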 The conditions noted are these: P. falciparum 3D7 crude extract, LDH APAD/NBT absorbance; at 2 µM; stronger effect = higher value. On the technique in general: A counterscreen serves to expose hits that act by an unwanted route or on another target.

A short description of assay [4]: inhibition of 3D7 malaria parasite growth – strain 3D7 (AID 2306).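 Further: 0% = DMSO wells and 100% = chloroquine plus artemisinin control wells.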 Particulars: P. falciparum 3D7 erythrocytic growth, LDH absorbance, 72 h; at 2 µM; stronger effect = higher value.
Assay [5] has as its target Calcium-dependent protein kinase 1 (Plasmodium falciparum (isolate 3D7)) (UniProt P62344). Kind of assay: PfCDPK1 kinase inhibitors, biochemical, TCAMS library (AID 1159585; cut-off not given, nearly all actives have IC50 up to about 0.98 µM;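 further: inhibitors leave more ATP so luminescence rises with inhibition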). The conditions noted are these: recombinant PfCDPK1, Kinase-Glo ATP depletion luminescence. A general note: In Kinase-Glo more light means more ATP remaining.
Assay [6] has as its target Plasmodium falciparum protein kinase 6 (PK6, PF3D7_1337100) (UniProt Q8IDW1). Nature of the assay: PfPK6 kinase inhibitors, biochemical, TCAMS library (AID 1159586). The conditions noted are these: recombinant PfPK6, Kinase-Glo ATP depletion luminescence.
Assay [7] addresses Protein kinase 7 (PK7), Plasmodium falciparum 3D7 (PF3D7_0213400) (UniProt Q7YTF7). Kind of assay: inhibition of Plasmodium PK7 catalytic activity – biochemical, TCAMS antimalarial set, Kinase-Glo luminescence (AID 1159587). The conditions noted are these: recombinant PfPK7, Kinase-Glo ATP depletion luminescence.
Assay [8] has as its target Calcium-dependent protein kinase 4 (Plasmodium falciparum (isolate 3D7)) (UniProt Q8IBS5). Kind of assay: PfCDPK4 kinase inhibitors, biochemical, TCAMS library (AID 1159588; cut-off not given, nearly all actives have IC50 up to about 0.91 µM). The conditions noted are these: recombinant PfCDPK4, Kinase-Glo ATP depletion luminescence.

Sequence of Calcium-dependent protein kinase 1 (Plasmodium falciparum (isolate 3D7)) (P62344 whole entry, looked up): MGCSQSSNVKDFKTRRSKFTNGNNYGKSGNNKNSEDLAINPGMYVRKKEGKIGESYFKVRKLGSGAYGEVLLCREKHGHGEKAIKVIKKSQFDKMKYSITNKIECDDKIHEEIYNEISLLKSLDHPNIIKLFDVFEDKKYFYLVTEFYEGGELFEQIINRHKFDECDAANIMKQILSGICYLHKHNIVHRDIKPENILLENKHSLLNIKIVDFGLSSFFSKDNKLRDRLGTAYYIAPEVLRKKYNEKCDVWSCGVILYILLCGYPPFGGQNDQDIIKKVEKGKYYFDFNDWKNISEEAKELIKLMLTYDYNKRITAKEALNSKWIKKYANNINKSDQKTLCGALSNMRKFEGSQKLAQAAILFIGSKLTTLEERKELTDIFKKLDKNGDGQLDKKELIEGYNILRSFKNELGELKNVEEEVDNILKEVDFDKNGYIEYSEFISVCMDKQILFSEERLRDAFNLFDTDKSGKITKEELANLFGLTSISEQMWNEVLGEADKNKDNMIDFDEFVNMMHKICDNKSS
Sequence of Calcium-dependent protein kinase 4 (Plasmodium falciparum (isolate 3D7)) (Q8IBS5 whole entry, looked up): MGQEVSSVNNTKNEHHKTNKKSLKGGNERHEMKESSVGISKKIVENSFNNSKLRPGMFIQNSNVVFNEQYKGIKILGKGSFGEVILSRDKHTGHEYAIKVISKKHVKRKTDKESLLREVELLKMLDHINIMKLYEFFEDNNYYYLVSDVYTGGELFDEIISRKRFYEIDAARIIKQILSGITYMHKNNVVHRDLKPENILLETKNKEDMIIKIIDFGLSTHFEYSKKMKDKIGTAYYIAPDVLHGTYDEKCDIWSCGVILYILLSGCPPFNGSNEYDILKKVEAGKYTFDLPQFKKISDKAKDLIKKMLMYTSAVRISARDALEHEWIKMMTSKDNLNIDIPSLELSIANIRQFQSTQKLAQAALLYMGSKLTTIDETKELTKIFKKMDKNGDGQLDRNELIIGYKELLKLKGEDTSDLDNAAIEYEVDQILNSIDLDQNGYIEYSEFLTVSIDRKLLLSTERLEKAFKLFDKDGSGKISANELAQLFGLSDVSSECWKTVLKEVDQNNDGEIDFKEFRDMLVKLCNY
Sequence of Protein kinase 7 (PK7), Plasmodium falciparum 3D7 (PF3D7_0213400) (Q7YTF7 1-343): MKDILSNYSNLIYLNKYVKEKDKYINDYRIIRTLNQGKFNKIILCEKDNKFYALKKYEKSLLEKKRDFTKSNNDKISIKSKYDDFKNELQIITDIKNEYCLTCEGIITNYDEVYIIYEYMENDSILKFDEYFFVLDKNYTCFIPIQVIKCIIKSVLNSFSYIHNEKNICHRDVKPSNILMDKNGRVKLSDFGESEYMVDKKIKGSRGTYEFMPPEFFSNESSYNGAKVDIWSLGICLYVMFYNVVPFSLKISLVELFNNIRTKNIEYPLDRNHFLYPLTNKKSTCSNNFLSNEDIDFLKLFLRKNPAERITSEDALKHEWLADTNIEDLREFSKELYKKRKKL
Sequence of L-lactate dehydrogenase (Plasmodium falciparum (isolate CDC / Honduras)) (Q27743 whole entry, looked up): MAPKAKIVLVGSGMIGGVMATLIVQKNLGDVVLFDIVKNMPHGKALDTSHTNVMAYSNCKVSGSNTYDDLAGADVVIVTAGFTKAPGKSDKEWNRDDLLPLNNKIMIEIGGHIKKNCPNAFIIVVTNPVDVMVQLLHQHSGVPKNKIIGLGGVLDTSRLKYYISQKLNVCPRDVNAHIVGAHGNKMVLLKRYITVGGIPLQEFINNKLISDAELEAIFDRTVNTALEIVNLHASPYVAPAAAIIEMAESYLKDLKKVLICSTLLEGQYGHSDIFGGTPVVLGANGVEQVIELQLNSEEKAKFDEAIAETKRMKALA
Sequence of Plasmodium falciparum protein kinase 6 (PK6, PF3D7_1337100) (Q8IDW1 1-305): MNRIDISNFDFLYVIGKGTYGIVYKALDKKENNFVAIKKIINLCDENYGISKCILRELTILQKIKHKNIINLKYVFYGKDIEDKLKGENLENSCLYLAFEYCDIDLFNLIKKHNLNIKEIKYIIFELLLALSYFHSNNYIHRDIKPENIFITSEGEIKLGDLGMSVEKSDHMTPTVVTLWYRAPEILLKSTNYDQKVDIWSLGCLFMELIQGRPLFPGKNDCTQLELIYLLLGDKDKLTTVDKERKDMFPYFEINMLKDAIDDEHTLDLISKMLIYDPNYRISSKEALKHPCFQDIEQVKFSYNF

Take `COC(=O)c1ccc(C(=O)NCCCCN2CCC(c3ccc4c(c3OC)CCCC4)CC2)cc1-c1ccc(C(F)(F)F)cc1`: the growth inhibition in assay [1] was 19%; in assay [4], 93% (active). Further, the inhibition was 24% in assay [2] and 2% in assay [3]. The outcome in assay [5], in assay [6], in assay [7] and in assay [8] was inactive.
As for `CN1CCN(CC(=O)Nc2cccc(-c3ccc(-c4nc5ccc(C(F)(F)F)cc5[nH]4)s3)c2)CC1`, the growth inhibition in assay [1] was 95% (active); in assay [4], 102% (active). The results for the inhibition in assay [2] and in assay [3] were 36% and 1%, respectively. The outcome in assay [5], in assay [6], in assay [7] and in assay [8] was inactive.
For `O=c1cc(NCCC(CNCc2ccoc2)NCc2cc(Br)cc(Br)c2)[nH]c2ccccc12` (stereo not given), the results for the growth inhibition in assay [1] and in assay [4] were 28% and 92% (active), respectively. Moreover, the inhibition in assay [2] was -6%; in assay [3] it was -1%. Also, the result in assay [5], in assay [6], in assay [7] and in assay [8] was inactive.
Take `CCN1CCC(N(Cc2ccc(-c3ccc(C(F)(F)F)cc3)cc2)C(=O)Cn2c(CCc3cccc(F)c3F)cc(=O)c3ccccc32)C1` (stereo not given): the growth inhibition is 84% (active) in assay [1] and 93% (active) in assay [4]. Besides, the inhibition in assay [2] was 43%; in assay [3], 3%. The outcome in assay [5], in assay [6], in assay [7] and in assay [8] was inactive.
For the compound `OC1CCCN(Cc2ccc(-c3ccc(-c4nc5ccccc5[nH]4)cc3)cc2)C1` (stereo not given), the figures for the growth inhibition in assay [1] and in assay [4] were 77% (active) and 100% (active), respectively. Besides, the inhibition was 46% in assay [2] and -4% in assay [3]. For the same compound, the outcome in assay [5], in assay [6], in assay [7] and in assay [8] was inactive.
Regarding `N#Cc1ccc(C2CCN(CC[C@H](N)Cc3ccc(Cl)s3)CC2)cc1`, the growth inhibition in assay [1] is 30%; in assay [4], 92% (active). The inhibition in assay [2] is 31%; in assay [3] it was 6%. Besides, the result in assay [5], in assay [6], in assay [7] and in assay [8] was inactive.
Consider `Cc1nn(CCOC(=O)NC(NCC2COc3ccccc3O2)C(Cl)(Cl)Cl)cc1[N+](=O)[O-]` (stereo not given), for which the growth inhibition in assay [1] and in assay [4] was 99% (active) in each case. In addition, the figures for the inhibition in assay [2] and in assay [3] were -9% and 2%, respectively. Also, the outcome in assay [5], in assay [6], in assay [7] and in assay [8] was inactive.
On to `Cc1cccc2[nH]c(-c3cccc(-c4ccc(CNCc5ccccc5)cc4)c3)nc12`, for which the figures for the growth inhibition in assay [1] and in assay [4] were 100% (active) and 99% (active), respectively. Also, the results for the inhibition in assay [2] and in assay [3] were 33% and -3%, respectively. Also, the result in assay [5], in assay [6], in assay [7] and in assay [8] was inactive.
Take `Cc1ccc2c(=O)c3cc(C)ccc3[nH]c2c1`: the values for the growth inhibition in assay [1] and in assay [4] were 94% (active) and 96% (active), respectively. In addition, the results for the inhibition in assay [2] and in assay [3] were 10% and 5%, respectively. The outcome in assay [5], in assay [6], in assay [7] and in assay [8] was inactive.
Consider `Cc1ccc(NC(C)C(=O)Nc2ccccc2)cc1S(=O)(=O)N1CCCCCC1` (stereo not given), for which the results for the growth inhibition in assay [1] and in assay [4] were 97% (active) and 99% (active), respectively. Moreover, the inhibition was 12% in assay [2] and -4% in assay [3]. Also, the result in assay [5], in assay [6], in assay [7] and in assay [8] was inactive.
Consider `C=CCNC(CCCCC)c1ccc(OCCOc2ccc(C(CCCCC)NCC=C)cc2)cc1` (stereo not given), for which the growth inhibition in assay [1] is 48%; in assay [4], 88% (active). Moreover, the values for the inhibition in assay [2] and in assay [3] were 100% (active) and -6%, respectively. Also, the outcome in assay [5], in assay [6], in assay [7] and in assay [8] was inactive.
Regarding `Cc1cccc(NC(=O)NC2CCN(CCCCCNC(=O)/C=C/c3ccc(Cl)c(Cl)c3)CC2)c1`, the growth inhibition in assay [1] was 21%; in assay [4], 101% (active). In addition, the inhibition in assay [2] was 34%; in assay [3], -3%. The outcome in assay [5], in assay [6], in assay [7] and in assay [8] was inactive.
On to `CCOC(=O)C1=C(C)N=c2sc(=Cc3ccccc3O)c(=O)n2C1c1ccc(OC)c2ccccc12` (stereo not given), for which the growth inhibition in assay [1] is 38%; in assay [4] it was 97% (active). Further, the figures for the inhibition in assay [2] and in assay [3] were -6% and 1%, respectively. In addition, the result in assay [5], in assay [6], in assay [7] and in assay [8] was inactive.
In the case of `CCOc1ccc2nc(C)cc(NN=Cc3ccccc3F)c2c1`, the growth inhibition in assay [1] is 99% (active); in assay [4] it was 101% (active). The inhibition was 0% in assay [2] and -3% in assay [3]. Further, the outcome in assay [5], in assay [6], in assay [7] and in assay [8] was inactive.
On to `O=C(Nc1cccc(-c2nn3ncccc3c2-c2ccnc(Nc3cccnc3)n2)c1)c1c(F)cccc1F`, for which the growth inhibition in assay [1] was 70% (active); in assay [4] it was 96% (active). Further, the inhibition is 5% in assay [2] and -2% in assay [3]. Besides, the outcome in assay [5], in assay [6], in assay [7] and in assay [8] was inactive.
As for `O=C(Nc1ccc(Cn2nc(Cl)c(N3CCCNCC3)cc2=O)cc1)Nc1ccc(-c2ccccc2)cc1`, the growth inhibition in assay [1] was 36%; in assay [4] it was 87% (active). Also, the inhibition in assay [2] was 89% (active); in assay [3], 1%. Moreover, the result in assay [5], in assay [6], in assay [7] and in assay [8] was inactive.
With `CCCSc1nc2c(c(=O)n1Cc1ccco1)C1(CCCCC1)Cc1ccccc1-2`, the growth inhibition was 95% (active) in assay [1] and 100% (active) in assay [4]. The inhibition was -1% in assay [2] and 0% in assay [3]. The result in assay [5], in assay [6], in assay [7] and in assay [8] was inactive.
Consider `CCOC(=O)/C(=N\OC(C)(C)C(=O)NCc1ccc(O)c(O)c1)c1csc(NC(c2ccccc2)(c2ccccc2)c2ccccc2)n1`, for which the values for the growth inhibition in assay [1] and in assay [4] were 99% (active) and 100% (active), respectively. The values for the inhibition in assay [2] and in assay [3] were 13% and -3%, respectively. Moreover, the result in assay [5], in assay [6], in assay [7] and in assay [8] was inactive.
As for `O=C(Nc1ccc(OC(F)(F)F)cc1)Nc1ccc([N+](=O)[O-])cc1`, the growth inhibition in assay [1] and in assay [4] was 100% (active) in each case. Further, the inhibition was 41% in assay [2] and 3% in assay [3]. The result in assay [5], in assay [6], in assay [7] and in assay [8] was inactive.
On to `O=C(/C=C/c1ccc(Cl)c(Cl)c1)NCCCCCN1CCC(CCNC(=O)/C=C/c2cc(C(F)(F)F)ccc2F)CC1`, for which the growth inhibition in assay [1] is 46%; in assay [4] it was 98% (active). Also, the inhibition is 25% in assay [2] and -5% in assay [3]. In addition, the outcome in assay [5], in assay [6], in assay [7] and in assay [8] was inactive.
